Source: PubChem (National Center for Advancing Translational Sciences (NCATS))
IL-1B inflam inh: inhibitors of inflammasome signaling (IL-1 beta secretion). AID 743279. THP-1 LPS/ATP IL-1B secretion, AlphaLISA, 16 h; hits give low values. 4.7% of 360,000 active. activity change, % at 57.5 µM; in the data active means activity change below about -50%; inconclusive means mostly about -30% to -49%
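THP-1 cells pretreated 1 hr with compounds (up to 57.5 uM final), then stimulated with LPS (250 ng/mL final) plus ATP (1.25 mM final); secreted IL-1B measured by AlphaLISA after 16 hr, decreased signal indicating inhibition.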
TDP1 cell noCPT: qHTS for Inhibitors of human tyrosyl-DNA phosphodiesterase 1 (TDP1): qHTS in cells in absence of CPT | 15% of 420,000 active | DT40 Tdp1-/- hTDP1 cells, no CPT, ATP luminescence, 48 h | Potency, µM (top dose mostly 46.2 µM), inactives show at the highest dose activity change, negative = growth inhibition, hits mostly inhibitors | AID 686978, 2013; further: potency means the concentration at half of the fitted maximal effect; nearly all actives have a fitted effect of over 55% in size
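Chicken DT40 Tdp1-/- cells complemented with human TDP1, screened without camptothecin (DMSO vehicle only), 400 cells/well. Compounds pin-transferred, cells incubated at 37 °C for at least 48 hr. Growth read as ATP-dependent luminescence (CellTiter-Glo, 30 min at RT).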
HT1080NT lethal: kills 2HG-producing HT-1080-NT fibrosarcoma cells. 1.6% of 360,000 active. Potency, µM (series often up to 46.1 µM), inactives show at the top dose activity, negative = less viability, hits mostly cytotoxic. HT-1080-NT fibrosarcoma viability, CellTiter-Glo ATP luminescence, 48 h. AID 686970;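 further: NT is the 2HG producing partner of a matched IDH1 knockdown line; potency means the concentration at half of the fitted maximal effect; 0% = DMSO-treated cells and -100% = media-only wells without cells; nearly all actives have a fitted effect of over 55% in size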
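Fibrosarcoma NT cells, 750 per well in 5% FBS RPMI, were exposed to compound for 48 hours. Viability: CellTiter-Glo luminescence.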
HT1080 IDH1KD tx: HT-1080 IDH1 knockdown cell toxicity (counter line); HT-1080 IDH1 knockdown viability, ATP luminescence, 48 h; 2% of 360,000 active; Potency, µM (top dose mostly 46.1 µM), for inactives: top-dose activity, negative = toxicity, usual class: cytotoxic; AID 686971;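 further: potency means the concentration at half of the fitted maximal effect; 0% = DMSO wells and -100% = cell-free medium wells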
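Using the IDH1-knockdown HT-1080 line run in the same batch and compound series as the NT line, viability after 48 h at 37 °C was determined by CellTiter-Glo luminescence and expressed as % activity.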
DT40 TDP1 CPT: DT40-hTDP1 cell growth loss with CPT; chicken DT40 Tdp1-/-;hTDP1 cells + 20 nM CPT, ATP luminescence, 48 h; Potency, µM (top dose mostly 46.2 µM), inactives show top-dose activity change, negative = growth inhibition, hits mostly inhibitors; 12% of 420,000 active; AID 686979; further: potency means the concentration at half of the fitted maximal effect; nearly all actives have a fitted effect of over 55% in size
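Cell growth measured by CellTiter-Glo luminescence after a minimum 48 h, 37 C compound exposure with 20 nM CPT in Tdp1-knockout DT40 cells stably expressing hTDP1, seeded 400/well; qHTS titration format.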
ALOX12 inh: blocks human arachidonate 12S-lipoxygenase; P18054; purified 12hLO, xylenol orange hydroperoxide absorbance; Potency, µM (titrated, usually from 108 µM), inactives show top-dose activity change, negative = inhibition, actives largely listed as inhibitors; 1.1% of 580,000 active; AID 1671190; further: potency means the concentration at half of the fitted maximal effect
Target sequence (P18054 whole entry, looked up): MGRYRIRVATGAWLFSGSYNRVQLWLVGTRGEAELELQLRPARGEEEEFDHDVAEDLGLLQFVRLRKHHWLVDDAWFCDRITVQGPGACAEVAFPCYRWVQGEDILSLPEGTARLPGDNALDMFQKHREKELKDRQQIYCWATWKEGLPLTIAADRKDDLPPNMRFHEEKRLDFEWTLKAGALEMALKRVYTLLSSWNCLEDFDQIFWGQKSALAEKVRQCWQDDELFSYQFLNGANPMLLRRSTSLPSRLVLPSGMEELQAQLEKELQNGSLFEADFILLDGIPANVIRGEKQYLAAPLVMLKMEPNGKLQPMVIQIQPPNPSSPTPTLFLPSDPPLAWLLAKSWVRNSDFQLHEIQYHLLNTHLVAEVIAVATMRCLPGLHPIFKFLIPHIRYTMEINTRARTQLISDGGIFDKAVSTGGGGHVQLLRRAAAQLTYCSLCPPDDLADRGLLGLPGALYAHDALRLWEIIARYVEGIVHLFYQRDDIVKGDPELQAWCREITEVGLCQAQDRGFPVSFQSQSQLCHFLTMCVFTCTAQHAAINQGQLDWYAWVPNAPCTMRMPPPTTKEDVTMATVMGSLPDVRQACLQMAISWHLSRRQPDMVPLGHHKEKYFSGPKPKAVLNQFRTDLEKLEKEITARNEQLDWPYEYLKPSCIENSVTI
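Purified human 12hLO at 150 nM in 25 mM Hepes, 0.01% Triton X-100, pH 7.0, preincubated 15 min at room temperature with compound. Reaction started with 40 uM arachidonic acid, 30 min at room temperature. Hydroperoxide measured by Fe-xylenol orange, 573/405 nm absorbance ratio.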
Numbers without * were called inactive; ? = inconclusive; / = no result shown; [ ] = remark or other dose. Shown is part of a subset that was picked to be rich in hits. Unless noted, the call rests on the fitted dose curve; in most records, active means well fitted curve in the direction sought with a large enough effect; inconclusive means small, poorly fitted or top-dose-only effect, or another doubt; inactive means no such curve, though single readings can be large; an effect the other way counts as inactive or inconclusive. Unless noted, on the % scale 0 is the no-effect control and ±100 the full control effect.

SMILES | IL-1B inflam inh | TDP1 cell noCPT | HT1080NT lethal | HT1080 IDH1KD tx | DT40 TDP1 CPT | ALOX12 inh
CC(C)C(N)c1csc(Nc2ccc(C(F)(F)F)cn2)n1 (configuration not stated) | 0 | ? | ? | ? | 21µM* | 0%
Cc1ccc(NC(=O)Cn2c(=O)n(-c3ccc(C)cc3)c(=O)c3ccc(C(=O)NCc4ccccc4Cl)cc32)cc1 | / | 13µM* | / | / | 7.3µM* | -18%
Cc1cc(C)cc(-c2nnc(SCC(=O)N3CCC(C)CC3)o2)c1 | / | / | / | / | / | -42%
Cc1ccc(NC(=O)N2CCCCCC2)c(C)c1 | -16 | -2% | 7% | 17% | -21% | 2%
O=C(Nc1cccc([N+](=O)[O-])c1)c1cccc(C(=O)Nc2cccc([N+](=O)[O-])c2)c1 | -22 | 7.3µM* | 1% | 5% | ? | -24%
COc1ccc(Cl)cc1C(=O)NCc1nnc2cc(-c3nc(C4CC4)no3)ccn12 | / | / | / | / | / | 20%
COc1ccc(-c2cc(NC=O)c3ncc(-c4cccc(C(=O)NCCN(C)C)c4)n3c2)c(OC)c1 | -3 | 3.7µM* | 18µM* | 23µM* | 3.3µM* | -4%
CCc1ccccc1NC(=O)NNS(=O)(=O)c1cc(C)ccc1C | 3 | 2% | 4% | 6% | -1% | -2%
Cc1ccc(N=Nc2c(N)n[nH]c2N)cc1 | -64* | -6% | 13% | 20% | 2% | 2%
C/C(=N\Nc1cc(-c2ccccc2)nc(-c2ccccc2)n1)c1ccc(O)c(C)c1 | -27 | ? | ? | 23µM* | ? | -3%
CC1CCN(S(=O)(=O)c2ccc3c(c2)c(=O)c(C(=O)NCCc2ccccc2)cn3C)CC1 | / | ? | / | / | -12% | ?
Cc1ncsc1CCC(=O)N1CCCC(Nc2ccc(C(C)C)cc2)C1 (configuration not stated) | 1 | 26µM* | 4% | 3% | ? | 400%
O=C(c1ccc2c(c1)OCO2)N1CCN(c2cccc(C(F)(F)F)c2)CC1 | -16 | 21µM* | 18µM* | ? | 18µM* | -8%
CNC(=O)Cn1nc(-c2ccc(C)cc2)c2ccccc2c1=O | 24 | 15µM* | -12% | -11% | ? | 23%
COc1ccc(Cl)cc1NC(=O)Cn1c(N2CCN(c3ccccc3)CC2)nc(C)cc1=O | / | / | / | / | / | -4%
Cc1cc(N2C(=O)C3C4c5ccccc5C(c5ccccc54)C3C2=O)no1 (configuration not stated) | 16 | 10µM* | 8% | 3% | 12µM* | -22%
CCOC(=O)c1[nH]c(C)c(CCC(=O)NCc2cccc(C)c2)c1C | / | ? | / | / | -21% | -13%
CCCN(CCC)C(=O)/C=C/c1cccc([N+](=O)[O-])c1 | 0 | ? | -2% | 0% | ? | 0%
Cc1cccn2c(=O)c3cc(C(=O)NC4CCCCC4)c(=N)n(Cc4ccc(F)cc4)c3nc12 | 92 | 15µM* | -3% | -8% | 8.2µM* | 1%
C=CCSC1=N/C(=C\C=C\c2ccco2)C(=O)S1 | -9 | 18µM* | -1% | 5% | 23µM* | ?
CCOC(=O)CN1N=C(/C=C/c2ccccc2)CCC1=O | -5 | -10% | -1% | 3% | -21% | -4%
CCOc1ccccc1CN(CCc1ccc2c(c1)OCO2)Cc1cc(OC)c(OC)cc1OC | / | 4.1µM* | / | / | 6.5µM* | ?
CC(C)OCCCn1c(SCc2cccc(Br)c2)nc2c(sc3ccccc32)c1=O | / | -2% | / | / | 13% | -17%
CC(=O)c1ccc(Nc2cc(C)nc3c(C)cc(C)cc23)cc1 | -95* | 4.6µM* | 9.2µM* | 8.2µM* | 4.6µM* | -7%
COCCC(=O)N[C@H]1C[C@@H](c2nc(-c3ccc(OC(F)(F)F)cc3)no2)N(C)C1 | / | / | / | / | / | 29%[176 µM]
SMILES | IL-1B inflam inh | TDP1 cell noCPT | HT1080NT lethal | HT1080 IDH1KD tx | DT40 TDP1 CPT | ALOX12 inh
O=C(Nc1ccc(Nc2ccccc2)cc1)C(Cl)Cl | -89* | 1.8µM* | 2% | -15% | 1.2µM* | -14%
COc1ccc(Cl)cc1C(=O)Nc1cccc(-c2nnc3n2CCCC3)c1 | / | / | / | / | / | -20%
Cc1ccc(-c2csc3nc(SCC(=O)N(C)C)n(Cc4ccccc4)c(=O)c23)cc1 | -22 | 13µM* | -22% | -29% | 12µM* | 1%
Cc1ccc(NC(=O)C(C)Sc2nc3cc(S(=O)(=O)N4CCCCC4)ccc3o2)cc1 (configuration not stated) | / | / | / | / | / | -44%
O=C(c1ccccc1)N1CCN(c2ccc([N+](=O)[O-])c(NCc3cccnc3)c2)CC1 | -28 | ? | 0% | -14% | ? | -11%
CC(C)(C)NC(=O)[C@H]1CN(Cc2cccnc2)CCN1C[C@@H](O)C[C@@H](Cc1ccccc1)C(=O)N[C@H]1c2ccccc2C[C@H]1O | / | / | / | / | / | -8%[57.4 µM]
CC(C(=O)NC1CCCCC1)N(C)CC(=O)Nc1ccc(Cl)c(C(F)(F)F)c1 (configuration not stated) | / | / | / | / | / | 26%
Cc1cccc(OCC(=O)Nc2ccncc2)c1C | -6 | 8.2µM* | -4% | ? | 12µM* | 14%
CN(CC1CCCCC1)C(=O)CN(C)c1ncnc2nc[nH]c12 | / | / | / | / | / | -9%
CCn1c(SCC(=O)c2ccccc2)nc2sc3c(c2c1=O)CCN(C)C3 | -3 | 21µM* | -12% | -1% | 23µM* | -18%
CCN(CC)S(=O)(=O)c1ccc2c(c1)nc(SCC(=O)Nc1ccc(C)cc1)n2CC | / | / | / | / | / | 3%
CCCCNC(=S)N1CCn2cccc2C1c1ccc(F)cc1 (configuration not stated) | -86* | ? | ? | ? | 16µM* | ?
CC(C)(C)OC(=O)CC(S(=O)(=O)c1ccccc1)S(=O)(=O)c1ccccc1 | -51* | 0.92µM* | ? | ? | 1.3µM* | -1%
N#CC(=C(O)COC(=O)CCC1CCCCC1)c1nc2ccccc2[nH]1 | -98* | 5.2µM* | 8% | 17% | 5.8µM* | -2%
COc1ccc(C2CC2/C(=N/O)c2ccccc2)cc1 (configuration not stated) | ? | 18µM* | 9% | -12% | 23µM* | -12%
C=CCn1c(-c2cc(-c3ccccc3)sc2N)n[nH]c1=S | 13 | ? | 10% | 16% | 11% | -10%
Cc1cc(-c2nnn(CC(=O)NC(C)(C)C)n2)ccc1F | / | / | / | / | / | 19%
Cc1ccc(C2(CCNS(=O)(=O)c3ccc(C)cc3)CCOC(C(C)C)C2)cc1 (configuration not stated) | -8 | ? | -15% | -25% | ? | 29%
COc1cc(OC)c2c(-c3ccccc3)cc(=O)oc2c1C(CCN1CCCC1)c1ccc2c(c1)OCO2 (configuration not stated) | -21 | ? | -22% | ? | ? | 14%
